# Results filed as inconclusive are left out. Activity calls are given as the source filed them. Calls come from the whole dose curve; as a rule, active = well fitted activation curve with a large enough effect in the repeat runs; inconclusive = weak or mixed curves; inactive = flat fitted curve, though single readings scatter.
# Assay: Caspase-3/7 induction in HepG2 cells by small molecules, qHTS assay (AID 1346978); note: nearly all actives have a fitted effect of over 15% in size
# Details: HepG2 caspase-3/7 activation, Caspase-Glo luminescence, 17 h; series mostly up to 92.4 µM
# Text: National Center for Advancing Translational Sciences [NCATS] NIH Chemical Genomics Center [NCGC] U.S. Environmental Protection Agency [EPA] National Institutes of Environmental Health Sciences [NIEHS] National Toxicology Program [NTP] Assay overview: Apoptosis is a process of programmed cell death and plays a central role in the development of multicellular organisms. It is a highly regulated process and induces cell death by activating caspases, which are the members of cysteine aspartic acid-specific protease (caspase) family. Caspases involved in apoptosis are classified by their mechanism of action as initiator caspases (caspase-2, -8, -9 and -10) and executioner caspases (caspase-3, -6, and -7). Inhibition of apoptosis results in number of cancers, autoimmune diseases, inflammatory diseases and viral infection. To identify small molecule compounds that induce apoptosis, a homogeneous, luminescent Caspase-Glo 3/7 assay was used. Wild type HepG2 cells were used to screen Tox21 libraries for identifying caspase-3/7 activity inducers.
# Assay Protocol Summary: HepG2 cells were dispensed at 2,000 per well in 5uL of culture medium into white solid bottom 1536-well plates (Corning Life Sciences, Corning, NY) using a Multidrop Combi (Thermo Scientific, Waltham, MA) dispenser. The assay plates were incubated at 37 C and 5% CO2 for 5hr, and then 23nL of compounds dissolved in DMSO and positive control were transferred using a Pintool station (Wako, San Diego, CA). The assay plates were incubated at 37C and 5% CO2 for 17hr. For caspase-3/7 activity read, 4uL of Caspase-Glo 3/7 reagent (Promega Corporation, Madison, WI) was added to each well of the assay plates using Flying Reagent Dispenser (FRD, Aurora Discovery, San Diego, CA) and incubated the assay plates at room temperature for 30min. The luminescence signal was quantified using a ViewLux plate reader (Perkin Elmer, Shelton, CT).
# % is set by controls: 0 for no effect and ±100 for the full control effect.
SMILES,outcome,caspase activation
CCO[Si](OCC)(OCC)c1ccccc1,inactive,
CNC(=O)Nc1ccc(Cl)c(Cl)c1,inactive,
COC(=O)Nc1ccc(Cl)c(Cl)c1,inactive,
COc1cc(C(=O)NCc2ccc(OCCN(C)C)cc2)cc(OC)c1OC,inactive,
CC(COc1ccccc1)NN (stereo not given),inactive,
NC(CCC(=O)O)C(=O)O (stereo not given),inactive,
OCCCCCO,inactive,
Cc1ccccc1N=C(N)N=C(N)N,inactive,
O=C(O)CCCC[P+](c1ccccc1)(c1ccccc1)c1ccccc1,inactive,
CCCC[N+](C)(CCCC)CCCC,inactive,
NC(N)=NCCN1CCCCCCC1,,-1.67% [at 0.349 µM] (inactive)
NO,inactive,
CC(C)C[C@@H](N)C(=O)O,,-0.781% [at 19 µM] (inactive)
CN(C)C(=O)Oc1cccc([N+](C)(C)C)c1,inactive,
C=C(C)C(=O)OCC(O)CO (stereo not given),inactive,
CC(=O)c1ccc2ccccc2c1,inactive,
C=COC(=O)C(C)(CC)CCC(C)C (stereo not given),inactive,
COCCOC[C@H](CC1(C(=O)NC2CCC(C(=O)O)CC2)CCCC1)C(=O)Oc1ccc2c(c1)CCC2 (stereo not given in full),inactive,
C1CCC2=NCCCN2CC1,inactive,
[Ca+2],inactive,

SMILES,outcome,caspase activation
CC(C)NNC(=O)c1ccncc1,inactive,
C[C@@H]1C[C@H]2[C@@H]3C[C@H](F)C4=CC(=O)C(Cl)=C[C@]4(C)[C@@]3(F)[C@@H](O)C[C@]2(C)[C@@]1(O)C(=O)CO,inactive,
O=C(O)Cc1csc(-c2ccc(Cl)cc2)n1,inactive,
O=S(=O)(O)c1cccc2c(S(=O)(=O)O)cccc12,inactive,
Cc1ncc(COP(=O)(O)O)c(C=O)c1O,inactive,
CCCCc1ccc2c(n1)[C@@H](c1ccc(OC)cc1C[C@H](C)C(=O)O)[C@H](C(=O)O)[C@H]2c1ccc2c(c1)OCO2,inactive,
CC(=O)Oc1cccc(C)c1,inactive,
CCOC(=O)COc1cc(-n2ncc(C(F)(F)F)c(C)c2=O)c(F)cc1Cl,inactive,
CC1CCC(CO)CC1 (stereo not given),inactive,
CN1C(C)(C)CC(O)CC1(C)C,inactive,
Cc1coc2ccccc2c1=O,inactive,
CCCO[Si](OCCC)(OCCC)OCCC,inactive,
Cc1cc(C)c(N=Nc2c(O)c(S(=O)(=O)O)cc3cc(S(=O)(=O)O)ccc23)cc1C,,-0.299% [at 8.39 µM] (inactive)
CCCCS(=O)(=O)N[C@@H](Cc1ccc(OCCCCC2CCNCC2)cc1)C(=O)O,inactive,
CCOC(=O)c1ccccc1,inactive,
COCCOCC(OC)OC,inactive,
c1coc(CNc2ncnc3nc[nH]c23)c1,inactive,
CC(C)c1ccc2ncccc2c1,inactive,
CN1[C@@H]2CC[C@H]1CC(OC(=O)C(O)c1ccccc1)C2 (stereo not given in full),inactive,
CCOC(=O)c1cnc2c(cnn2CC)c1NN=C(C)C,inactive,

# — PubChem BioAssay (Tox21)
